This is an account of results in the supplement of paper PMC10849652.

Of roughly 8,800 targets only a part is listed; those with a hit were picked by preference. About 0.5% of all pairs of compound and target were hits.

UniProt Q8TDI8, sequence (Q8TDI8 whole entry, looked up): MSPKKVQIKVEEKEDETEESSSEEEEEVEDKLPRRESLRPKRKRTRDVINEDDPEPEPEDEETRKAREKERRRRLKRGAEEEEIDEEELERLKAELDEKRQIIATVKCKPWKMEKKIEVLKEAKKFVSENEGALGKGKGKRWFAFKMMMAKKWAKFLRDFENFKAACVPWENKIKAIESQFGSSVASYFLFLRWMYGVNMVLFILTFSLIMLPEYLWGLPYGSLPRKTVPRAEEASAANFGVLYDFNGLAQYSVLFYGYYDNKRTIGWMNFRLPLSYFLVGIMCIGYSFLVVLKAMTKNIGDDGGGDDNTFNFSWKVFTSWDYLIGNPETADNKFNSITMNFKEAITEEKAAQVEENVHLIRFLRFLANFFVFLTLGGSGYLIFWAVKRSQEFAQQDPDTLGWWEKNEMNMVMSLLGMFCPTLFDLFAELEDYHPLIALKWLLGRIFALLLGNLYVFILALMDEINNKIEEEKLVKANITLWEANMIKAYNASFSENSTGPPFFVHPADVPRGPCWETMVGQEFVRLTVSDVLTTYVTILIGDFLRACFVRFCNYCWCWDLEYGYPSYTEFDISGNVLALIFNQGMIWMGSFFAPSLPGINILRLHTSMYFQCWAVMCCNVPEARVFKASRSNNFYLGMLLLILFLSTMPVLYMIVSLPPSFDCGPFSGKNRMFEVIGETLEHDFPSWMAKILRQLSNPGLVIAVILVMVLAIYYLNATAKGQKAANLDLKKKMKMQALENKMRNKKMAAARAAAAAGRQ
UniProt P06753, sequence (P06753 whole entry, looked up): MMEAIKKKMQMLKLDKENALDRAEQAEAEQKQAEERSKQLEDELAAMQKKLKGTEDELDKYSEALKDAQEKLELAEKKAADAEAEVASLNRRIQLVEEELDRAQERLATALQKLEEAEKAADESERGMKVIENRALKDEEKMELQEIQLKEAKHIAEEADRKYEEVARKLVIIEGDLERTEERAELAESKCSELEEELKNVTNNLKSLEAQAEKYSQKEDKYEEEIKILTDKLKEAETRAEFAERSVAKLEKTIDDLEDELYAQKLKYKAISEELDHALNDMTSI
UniProt O75382, sequence (O75382 whole entry, looked up): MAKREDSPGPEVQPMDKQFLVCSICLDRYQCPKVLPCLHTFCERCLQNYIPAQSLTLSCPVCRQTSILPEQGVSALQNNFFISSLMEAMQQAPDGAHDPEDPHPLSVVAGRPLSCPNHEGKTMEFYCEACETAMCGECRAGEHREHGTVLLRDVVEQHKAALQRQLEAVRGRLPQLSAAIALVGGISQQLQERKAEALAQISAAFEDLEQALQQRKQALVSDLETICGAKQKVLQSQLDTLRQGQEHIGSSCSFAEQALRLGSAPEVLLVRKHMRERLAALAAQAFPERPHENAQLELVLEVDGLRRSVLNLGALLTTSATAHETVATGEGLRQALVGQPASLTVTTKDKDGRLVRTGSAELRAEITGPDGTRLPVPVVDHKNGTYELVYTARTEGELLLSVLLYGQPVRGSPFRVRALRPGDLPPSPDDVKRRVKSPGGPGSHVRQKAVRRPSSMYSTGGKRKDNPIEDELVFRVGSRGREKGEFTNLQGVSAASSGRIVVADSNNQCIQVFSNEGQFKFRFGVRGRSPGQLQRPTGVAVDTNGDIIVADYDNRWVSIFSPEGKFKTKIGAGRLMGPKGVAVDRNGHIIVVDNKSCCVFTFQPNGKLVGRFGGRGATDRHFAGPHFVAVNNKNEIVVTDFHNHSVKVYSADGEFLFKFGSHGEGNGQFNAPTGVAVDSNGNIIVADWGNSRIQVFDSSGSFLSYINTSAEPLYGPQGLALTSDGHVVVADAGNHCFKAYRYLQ
UniProt O60637, sequence (O60637 whole entry, looked up): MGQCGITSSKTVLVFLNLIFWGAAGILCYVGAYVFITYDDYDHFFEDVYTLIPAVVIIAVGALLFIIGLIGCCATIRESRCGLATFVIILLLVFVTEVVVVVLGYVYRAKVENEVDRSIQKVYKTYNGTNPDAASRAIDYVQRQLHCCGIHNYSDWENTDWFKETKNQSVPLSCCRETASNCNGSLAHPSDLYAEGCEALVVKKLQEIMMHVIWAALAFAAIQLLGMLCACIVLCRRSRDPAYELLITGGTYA
UniProt Q6Q0C0, sequence (Q6Q0C0 whole entry, looked up): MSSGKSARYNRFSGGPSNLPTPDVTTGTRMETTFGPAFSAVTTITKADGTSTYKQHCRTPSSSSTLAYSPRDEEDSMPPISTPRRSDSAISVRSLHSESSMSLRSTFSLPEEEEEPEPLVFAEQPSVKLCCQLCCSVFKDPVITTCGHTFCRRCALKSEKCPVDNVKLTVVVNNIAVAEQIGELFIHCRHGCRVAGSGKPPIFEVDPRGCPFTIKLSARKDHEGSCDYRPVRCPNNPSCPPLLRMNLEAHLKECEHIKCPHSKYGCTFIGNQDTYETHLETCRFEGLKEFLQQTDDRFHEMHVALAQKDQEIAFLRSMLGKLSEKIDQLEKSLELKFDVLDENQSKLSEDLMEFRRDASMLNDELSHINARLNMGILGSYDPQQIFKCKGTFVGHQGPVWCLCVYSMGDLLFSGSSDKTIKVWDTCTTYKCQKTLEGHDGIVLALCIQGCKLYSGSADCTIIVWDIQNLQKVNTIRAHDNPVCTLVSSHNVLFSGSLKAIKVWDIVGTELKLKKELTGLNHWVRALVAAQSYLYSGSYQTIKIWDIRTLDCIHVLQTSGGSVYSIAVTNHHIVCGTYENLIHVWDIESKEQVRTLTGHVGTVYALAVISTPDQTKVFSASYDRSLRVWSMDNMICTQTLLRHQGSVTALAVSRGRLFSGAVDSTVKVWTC
UniProt Q9BRN9, sequence (Q9BRN9 whole entry, looked up): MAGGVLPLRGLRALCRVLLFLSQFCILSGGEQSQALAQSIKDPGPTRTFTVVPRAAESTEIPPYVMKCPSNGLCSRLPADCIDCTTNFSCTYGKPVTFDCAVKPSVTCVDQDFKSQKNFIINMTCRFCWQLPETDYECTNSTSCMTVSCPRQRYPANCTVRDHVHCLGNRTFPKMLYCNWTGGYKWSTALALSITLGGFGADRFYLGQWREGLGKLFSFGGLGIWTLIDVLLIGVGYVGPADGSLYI
UniProt P15923, sequence (P15923 whole entry, looked up): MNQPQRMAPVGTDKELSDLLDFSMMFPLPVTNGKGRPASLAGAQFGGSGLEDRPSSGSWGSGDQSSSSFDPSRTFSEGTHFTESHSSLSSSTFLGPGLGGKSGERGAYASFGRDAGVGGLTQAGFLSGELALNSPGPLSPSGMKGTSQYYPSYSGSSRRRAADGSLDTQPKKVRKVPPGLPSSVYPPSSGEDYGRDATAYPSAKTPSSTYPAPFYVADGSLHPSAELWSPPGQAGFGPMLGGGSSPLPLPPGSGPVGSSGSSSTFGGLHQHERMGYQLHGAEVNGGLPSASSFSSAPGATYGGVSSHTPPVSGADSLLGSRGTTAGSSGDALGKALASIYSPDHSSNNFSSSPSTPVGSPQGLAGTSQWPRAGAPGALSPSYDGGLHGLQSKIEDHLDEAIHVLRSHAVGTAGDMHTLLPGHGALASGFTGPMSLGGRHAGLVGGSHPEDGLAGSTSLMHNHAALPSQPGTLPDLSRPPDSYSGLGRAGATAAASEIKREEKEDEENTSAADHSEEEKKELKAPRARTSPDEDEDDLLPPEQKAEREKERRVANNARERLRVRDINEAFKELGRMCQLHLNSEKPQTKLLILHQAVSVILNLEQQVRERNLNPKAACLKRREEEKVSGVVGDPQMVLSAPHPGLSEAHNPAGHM
UniProt Q9NNW7, sequence (Q9NNW7 whole entry, looked up): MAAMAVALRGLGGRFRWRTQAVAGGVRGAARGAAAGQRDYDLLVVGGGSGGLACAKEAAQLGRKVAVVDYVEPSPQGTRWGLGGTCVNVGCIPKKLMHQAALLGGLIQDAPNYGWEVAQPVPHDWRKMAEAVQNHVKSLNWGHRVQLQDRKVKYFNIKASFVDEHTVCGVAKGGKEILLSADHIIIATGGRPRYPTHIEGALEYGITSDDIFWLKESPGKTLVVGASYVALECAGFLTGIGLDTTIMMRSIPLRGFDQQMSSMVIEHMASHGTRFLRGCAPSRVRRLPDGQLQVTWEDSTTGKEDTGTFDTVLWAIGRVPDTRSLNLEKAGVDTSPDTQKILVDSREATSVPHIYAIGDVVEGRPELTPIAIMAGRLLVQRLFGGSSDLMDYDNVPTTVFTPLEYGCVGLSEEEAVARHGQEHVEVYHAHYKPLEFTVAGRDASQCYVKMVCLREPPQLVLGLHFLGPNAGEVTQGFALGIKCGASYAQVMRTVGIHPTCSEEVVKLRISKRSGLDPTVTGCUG
UniProt P04350, sequence (P04350 whole entry, looked up): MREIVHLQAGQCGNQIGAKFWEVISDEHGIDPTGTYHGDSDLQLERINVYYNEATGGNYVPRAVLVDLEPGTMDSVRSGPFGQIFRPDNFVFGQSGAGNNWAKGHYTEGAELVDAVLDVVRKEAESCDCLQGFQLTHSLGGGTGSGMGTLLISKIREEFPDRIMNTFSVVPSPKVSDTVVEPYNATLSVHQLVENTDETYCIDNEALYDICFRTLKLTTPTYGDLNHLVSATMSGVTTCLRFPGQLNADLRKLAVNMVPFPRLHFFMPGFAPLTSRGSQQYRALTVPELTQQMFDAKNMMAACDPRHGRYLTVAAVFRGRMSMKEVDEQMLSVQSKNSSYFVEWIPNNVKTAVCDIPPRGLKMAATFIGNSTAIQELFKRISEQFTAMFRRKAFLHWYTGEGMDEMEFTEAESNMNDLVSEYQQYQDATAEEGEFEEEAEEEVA
UniProt P55851, sequence (P55851 whole entry, looked up): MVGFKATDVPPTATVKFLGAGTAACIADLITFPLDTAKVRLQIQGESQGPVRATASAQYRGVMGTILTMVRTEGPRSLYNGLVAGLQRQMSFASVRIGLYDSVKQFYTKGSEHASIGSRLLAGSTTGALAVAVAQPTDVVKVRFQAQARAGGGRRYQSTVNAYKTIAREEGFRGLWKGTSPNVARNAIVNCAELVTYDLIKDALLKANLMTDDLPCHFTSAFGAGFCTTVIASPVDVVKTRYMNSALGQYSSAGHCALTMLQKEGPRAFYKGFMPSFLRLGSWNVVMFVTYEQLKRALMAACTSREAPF
UniProt P62328, sequence (P62328 whole entry, looked up): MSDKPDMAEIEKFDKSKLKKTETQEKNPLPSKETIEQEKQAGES

Compound in the first experiment: C#Cc1cccc(Nc2ncnc3cc(OCCOC)c(OCCOC)cc23)c1 [erlotinib]
The experiment can be described thus: log2 fold change, soluble protein after heating vs DMSO (PISA); higher = thermal stabilisation; K562 lysate, 10 uM; active = over 0.2 and 3.5 SD of the protein, either way, in both replicates (recomputed). In a few lines:
(§1)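 Log-two fold change in thermal stability relative to solvent controls is reported from duplicates. For each sample, crude K562 extract from dounce-homogenised pellets in PBS pH 7.4 with 1 mM MgCl2, at 1 mg/mL protein, was treated with 10 μM compound for 30 min. Aliquots heated for 3 min across 48°C-58°C were pooled, brought to 0.5% NP-40 at 4°C and cleared at 21,000xg for 90 min. The supernatant was quantified by TMTpro 16plex LC-MS/MS with channel sums equalised.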
Regarding TMEM132A isoform 2 (UniProt Q24JP5), the log2 fold change was -0.031 (inactive).
Same read-out and setting: in the case of TASP1 (UniProt Q9H6P5) it was -0.013 (inactive); in that of TPD52L2 isoform 3 (UniProt O43399), 0.008 (inactive).
The same measure, in the same setting: the same measure for TFPT (UniProt P0C1Z6): -0.078 (inactive); for TPM3 isoform 3 (UniProt P06753): -0.074 (inactive).
The same measure, in the same setting: in the case of UBR4 isoform 4 (UniProt Q5T4S7) it was 0.121 (inactive); in that of TNFAIP3 (UniProt P21580), 0.018 (inactive).
For the target TCF3 isoform 2 (UniProt P15923), the log2 fold change is 0.131 (inactive).
The same measure, in the same setting: in the case of TUBB4A (UniProt P04350) it was 0.036 (inactive); in that of TM2D3 (UniProt Q9BRN9), 0.104 (inactive); in that of TSPAN3 (UniProt O60637), 0.002 (inactive).
Consider TLE3 isoform 5 (UniProt Q04726), for which the log2 fold change was 0.036 (inactive).
For the target TRPM4 (UniProt Q8TD43), the log2 fold change was 0.018 (inactive).
Turning to TRIM3 (UniProt O75382), the log2 fold change is 0.129 (inactive).
On the same count and under the same terms, the same measure for TMSB4X (UniProt P62328): 0.079 (inactive); for TCF20 (UniProt Q9UGU0): -0.04 (inactive).
The same measure, in the same setting: the same measure for TXNRD2 isoform 3 (UniProt Q9NNW7): 0.024 (inactive); for TEDC1 (UniProt Q86SX3): 0.05 (inactive).
Still for that read-out and setting: the same measure for TGFBR1 isoform 2 (UniProt P36897): 0.042 (inactive).
For the target U2AF1L5 (UniProt P0DN76), the log2 fold change is -0.029 (inactive).
Same read-out and setting: the same measure for TMC1 (UniProt Q8TDI8): -0.028 (inactive).

Compound in another experiment: C/C(=N\NC(=O)C1=CC(=CC=C1)S(=O)(=O)N2CCOCC2)/C3=C(C=CC(=C3)Cl)O
The experiment is described as above. The method, boiled down:
as §1
Take TPM3 isoform 3 (UniProt P06753): the log2 fold change is -0.007 (inactive).
As for TCF3 (UniProt X6REB3), the log2 fold change is -0.006 (inactive).
Still for that read-out and setting: in the case of UBR4 isoform 4 (UniProt Q5T4S7) it was -0.209 (inactive); in that of TRAF7 (UniProt Q6Q0C0), 0.006 (inactive).
Regarding TEC (UniProt P42680), the log2 fold change was 0.092 (inactive).
Regarding TSPAN3 (UniProt O60637), the log2 fold change is 0.012 (inactive).
On the same count and under the same terms, the same measure for TFPI isoform 2 (UniProt P10646): 0.01 (inactive).
The same measure, in the same setting: in the case of UBAP2L (UniProt F8W726) it was -0.074 (inactive); in that of TRIM3 (UniProt O75382), 0.2 (inactive); in that of UBN1 (UniProt Q9NPG3), 0.032 (inactive).
Take TMC1 (UniProt Q8TDI8): the log2 fold change is -0.001 (inactive).
On the same count and under the same terms, in the case of UCP2 (UniProt P55851) it was 0.217 (inactive); in that of TMPO isoform 2 (UniProt P42167), -0.053 (inactive); in that of TUBGCP5 (UniProt Q96RT8), 0.001 (inactive).
On to THAP9 (UniProt Q9H5L6), for which the log2 fold change was 0.019 (inactive).

Compound in another experiment: C1=CC(=CC=C1C2=NC3=C(N2)C=C(C=C3)C(=O)N)OC4=CC=C(C=C4)Cl
Described as above. The method, boiled down: as §1
For the target TMEM132A isoform 2 (UniProt Q24JP5), the log2 fold change was -0.009 (inactive).
TASP1 (UniProt Q9H6P5): the log2 fold change was -0.017 (inactive).
The same measure, in the same setting: the same measure for TPD52L2 isoform 3 (UniProt O43399): -0.036 (inactive); for TFPT (UniProt P0C1Z6): 0.037 (inactive).
On the same count and under the same terms, the same measure for TPM3 isoform 3 (UniProt P06753): -0.076 (inactive); for UBR4 isoform 4 (UniProt Q5T4S7): -0.073 (inactive).
On the same count and under the same terms, the same measure for TNFAIP3 (UniProt P21580): 0.024 (inactive); for TCF3 isoform 2 (UniProt P15923): -0.049 (inactive).
As for TUBB4A (UniProt P04350), the log2 fold change was 0.015 (inactive).
The same measure, in the same setting: in the case of TM2D3 (UniProt Q9BRN9) it was -0.083 (inactive).
The same measure, in the same setting: in the case of TSPAN3 (UniProt O60637) it was 0.058 (inactive); in that of TLE3 isoform 5 (UniProt Q04726), -0.068 (inactive); in that of TRPM4 (UniProt Q8TD43), 0.164 (inactive).
On to TRIM3 (UniProt O75382), for which the log2 fold change was -0.909 (active).
Still for that read-out and setting: in the case of TMSB4X (UniProt P62328) it was 0.084 (inactive); in that of TCF20 (UniProt Q9UGU0), -0.001 (inactive).
Turning to TXNRD2 isoform 3 (UniProt Q9NNW7), the log2 fold change was 0.035 (inactive).
The same measure, in the same setting: in the case of TEDC1 (UniProt Q86SX3) it was 0.057 (inactive); in that of TGFBR1 isoform 2 (UniProt P36897), -0.069 (inactive).
On the same count and under the same terms, in the case of U2AF1L5 (UniProt P0DN76) it was 0.044 (inactive); in that of TMC1 (UniProt Q8TDI8), -0.007 (inactive).

Compound in a further experiment: C1=CC2=C(C=CC(=C2)/C=C\3/C(=O)NC(=NCC4=CC=CS4)S3)N=C1
The experiment is described as above. In a few lines:
as §1
As for TPM3 isoform 3 (UniProt P06753), the log2 fold change is -0.006 (inactive).
On the same count and under the same terms, in the case of TCF3 (UniProt X6REB3) it was -0.208 (inactive).
UBR4 isoform 4 (UniProt Q5T4S7): the log2 fold change is -0.071 (inactive).
On the same count and under the same terms, in the case of TRAF7 (UniProt Q6Q0C0) it was -0.042 (inactive).
On the same count and under the same terms, the same measure for TEC (UniProt P42680): -0.051 (inactive).
Turning to TSPAN3 (UniProt O60637), the log2 fold change was -0.073 (inactive).
Same read-out and setting: in the case of TFPI isoform 2 (UniProt P10646) it was 0.113 (inactive); in that of UBAP2L (UniProt F8W726), 0.048 (inactive).
Still for that read-out and setting: in the case of TRIM3 (UniProt O75382) it was 0.098 (inactive); in that of UBN1 (UniProt Q9NPG3), -0.056 (inactive).
Take TMC1 (UniProt Q8TDI8): the log2 fold change was 0.013 (inactive).
The same measure, in the same setting: the same measure for UCP2 (UniProt P55851): -0.114 (inactive); for TMPO isoform 2 (UniProt P42167): 0.044 (inactive); for TUBGCP5 (UniProt Q96RT8): -0.026 (inactive).
Still for that read-out and setting: the same measure for THAP9 (UniProt Q9H5L6): -0.015 (inactive).
